{"source": "PubChem BioAssay AID463213", "about": "(Sanford-Burnham Center for Chemical Genomics, 2010)", "note": "Among all 7,400 compounds or so, about 4,100 (55%) were called active. So high a share suggests a set chosen from earlier hits. These entries were drawn from the full list. A number with no mark means an inactive call.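 Rule for the calls: active = inhibition of yeast growth at or above a set limit in either of two repeat tests at 20 µM; inactive = the rest.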"}
{"assay": "tim10-1 ts yeast growth inhibition, retested – single concentration, luminescence, S. cerevisiae, confirmation (AID 463213);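 note: tim10-1 mutant grown at permissive 25 °C to find synthetic lethal compounds; 0% = DMSO yeast wells and 100% = medium wells without yeast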", "conditions": "S. cerevisiae tim10-1 ts strain growth, BacTiter-Glo, 24 h; at 20 µM; hits give high values"}
{"smiles": "ONC(=Nc1ccc(Cl)cc1)c1ccccc1Cl", "inhibition": "31.5% (active)"}
{"smiles": "CCC(C)(C)n1nnnc1CN1CCN(c2nc3ccc(C)cc3cc2C#N)CC1", "inhibition": "35.2% (active)"}
{"smiles": "CC(=NCc1ccc2c(c1)OCO2)C1=C(O)c2ccccc2C1=O", "inhibition": "40.3% (active)"}
{"smiles": "CCN1CCN(C(c2cccnc2)c2cc(Cl)c3cccnc3c2O)CC1", "note": "(stereo unspecified)", "inhibition": "34% (active)"}
{"smiles": "CCOC(=O)C/C(C)=N\\Nc1ccc([N+](=O)[O-])cc1[N+](=O)[O-]", "inhibition": "9.35%"}
{"smiles": "COc1ccc(C(=O)OCC(=O)c2cc(C)n(CC3CCCO3)c2C)cc1[N+](=O)[O-]", "note": "(stereo unspecified)", "inhibition": "6%"}
{"smiles": "O=C(NC(Nc1nc2ccc([N+](=O)[O-])cc2s1)(C(F)(F)F)C(F)(F)F)c1ccccc1", "inhibition": "86.6% (active)"}
{"smiles": "N/C(=N\\OC(=O)Nc1ccc(Cl)c(Cl)c1)c1ncc(C(F)(F)F)cc1Cl", "inhibition": "67.4% (active)"}
{"smiles": "CCC(=O)Nc1nc2ccccc2n1Cc1ccccc1C", "inhibition": "18%"}
{"smiles": "O=C(/C=C/c1ccc(Cl)c([N+](=O)[O-])c1)c1cccnc1", "inhibition": "62% (active)"}
{"smiles": "COc1ccc(NCc2nnc(SCc3ccccc3)n2-c2ccc(OC)cc2)cc1", "inhibition": "38.9% (active)"}
{"smiles": "O=C(CCc1ccccc1)Nc1ncc([N+](=O)[O-])s1", "inhibition": "25%"}
{"smiles": "COc1ccc(S(=O)(=O)Nc2ccc(O)c(Sc3nc4ccccc4s3)c2)cc1", "inhibition": "37% (active)"}
{"smiles": "CC(=NCc1ccco1)c1c(C(F)(F)F)[nH]n(-c2nc3ccccc3s2)c1=O", "inhibition": "63.5% (active)"}
{"smiles": "Cc1nn(Cc2ccc(Cl)c(Cl)c2)c(C)c1NC(=O)c1cc(C2CC2)on1", "inhibition": "51.2% (active)"}
{"smiles": "Clc1ccc(Nc2nc(-c3cccs3)cs2)nc1", "inhibition": "15%"}
{"smiles": "Cc1ccccc1NCC(=O)N/N=C\\c1ccc([N+](=O)[O-])s1", "inhibition": "44.2% (active)"}
{"smiles": "O=C1CSC(=S)N1c1ccc(Cl)c(Cl)c1", "inhibition": "34.4% (active)"}
{"smiles": "O=C1NC(Nc2nc3ccccc3s2)(C(F)(F)F)C(=O)N1C1CCCCC1", "note": "(stereo unspecified)", "inhibition": "35.5% (active)"}
{"smiles": "CCOc1cc(-c2conc2N)cc(OCC)c1OCC", "inhibition": "20.5%"}
{"smiles": "CCCc1[nH]nc2c1C(c1ccc(Br)s1)C(C#N)=C(N)O2", "note": "(stereo unspecified)", "inhibition": "79.5% (active)"}
{"smiles": "COc1ccc(Oc2cn[nH]c2-c2ccc(OC)cc2O)cc1", "inhibition": "39.3% (active)"}
{"smiles": "Cc1cc(N)n2nc(-c3ccc(C(C)(C)C)cc3)cc2n1", "inhibition": "42% (active)"}
{"smiles": "O=C(/C=C/c1ccc(Cl)cc1Cl)NCc1ccco1", "inhibition": "34.4% (active)"}
{"smiles": "Nc1nc(-c2ccccc2)cc(-c2ccccc2)n1", "inhibition": "10%"}
{"smiles": "CC1CCc2sc3nc(N4CCN(CCO)CC4)n4ncnc4c3c2C1", "note": "(stereo unspecified)", "inhibition": "27.2%"}
{"smiles": "CCOC(=O)/C=C/c1ccc(C(F)(F)F)cc1S(=O)(=O)NC(C)(C)C", "inhibition": "29.9%"}
{"smiles": "COC(C/C=C/C(=O)[C@@H](C)OCc1ccccc1)OC", "inhibition": "43.7% (active)"}
{"smiles": "CC(C)CCNC(=O)c1ccc2c(Cl)c3c(nc2c1)CCC3", "inhibition": "35% (active)"}
{"smiles": "Cc1nc2ccccc2cc1OCc1ccc(F)cc1", "inhibition": "9.05%"}
{"smiles": "Cc1ccc2c(N)c(C(=O)c3ccccc3)sc2n1", "inhibition": "29.6%"}
{"smiles": "O=[N+]([O-])c1ccc2c(c1)Nc1nc3ccccc3nc1N2", "inhibition": "70.2% (active)"}
{"smiles": "O=[N+]([O-])c1ccc(N/N=C2/CCCCC2c2ccccn2)c([N+](=O)[O-])c1", "note": "(stereo unspecified)", "inhibition": "38.6% (active)"}
{"smiles": "CCNC(=S)N(CCc1c(C)[nH]c2ccc(C)cc12)Cc1ccco1", "inhibition": "24.5%"}
{"smiles": "COc1ccc2c(c1)C(NS(=O)(=O)OCC(Cl)(Cl)Cl)CCC2", "note": "(stereo unspecified)", "inhibition": "27.9% (active)"}
{"smiles": "Cc1ccc(NC(=O)CN2CCC3(O)CCCCC3C2c2ccc3c(c2)OCO3)c(C)c1", "note": "(stereo unspecified)", "inhibition": "37.5% (active)"}
{"smiles": "COc1cc(/C=C2/C(=O)ON=C2C)ccc1OCc1ccccc1F", "inhibition": "26.9%"}
{"smiles": "CCOC(=O)C1(S(=O)(=O)c2ccccc2)CCN(Cc2ccccc2)CC1", "inhibition": "14.3%"}
{"smiles": "O=S(=O)(Nc1ccc(O)c2ccccc12)c1ccc(OC(F)(F)F)cc1", "inhibition": "32.2% (active)"}
{"smiles": "COC(=O)c1c(NC(=O)COc2ccc(Cl)cc2Cl)sc2c1CC(C)(C)NC2(C)C", "inhibition": "14.3%"}
{"smiles": "CC(c1ccco1)N(C(=O)Nc1ccccc1)C1CCCCC1", "note": "(stereo unspecified)", "inhibition": "19.4%"}
{"smiles": "O=C(N/N=C\\c1cccc(Br)c1)c1ccccc1-n1cccc1", "inhibition": "51.5% (active)"}
{"smiles": "Cc1ccc(C(=O)COc2cccc(NC(=O)c3ccco3)c2)cc1", "inhibition": "5.8%"}
{"smiles": "CCc1cc(C(N)=O)c(NC(=O)c2ccc(OC)cc2)s1", "inhibition": "58.2% (active)"}
{"smiles": "O=C1OC(/C=C/c2ccccc2)=NC/1=C/c1ccco1", "inhibition": "3%"}
{"smiles": "COc1ccc2c(c1)cc1n2CCN=C1NN", "inhibition": "27.9%"}
{"smiles": "Fc1ccc(N2CCN(Cc3cnc(Oc4ccc(Br)cc4)s3)CC2)cc1", "inhibition": "28.4%"}
{"smiles": "CCOC(=O)C1Sc2[nH]c(=O)sc2C(c2ccc(Cl)cc2)C1C(=O)OCC", "note": "(stereo unspecified)", "inhibition": "33.5% (active)"}
{"smiles": "O=C(NNc1c2ccccc2nc2ccccc12)c1cc2ccccc2cc1O", "inhibition": "40.6% (active)"}
{"smiles": "COc1ccccc1CSc1ncc(-c2ccc([N+](=O)[O-])cc2)[nH]1", "inhibition": "27.1%"}
{"smiles": "CCn1c(COc2c(C)cccc2C)nnc1SCc1nc2ccccc2c(=O)[nH]1", "inhibition": "20.1%"}
{"smiles": "Cc1ccc2c(c1)c1ncnc(N3CCc4ccccc4C3)c1n2C", "inhibition": "22.1%"}
{"smiles": "COc1ccccc1C(=O)NC(=S)Nc1ccccc1N1CCCCC1", "inhibition": "19.4%"}
{"smiles": "CC(C)Cn1c(N)c(C(=O)NCc2cccs2)c2nc3ccccc3nc21", "inhibition": "22.4%"}
{"smiles": "Cc1nonc1C(=O)N/N=C/c1ccc(O)cc1", "inhibition": "44.9% (active)"}
{"smiles": "COc1ccc(C(=O)NC(=S)NNC(=O)c2c(-c3ccccc3)noc2C)cc1", "inhibition": "18.1%"}
{"smiles": "CC(NC(=S)Nc1ccccc1)C1COc2ccccc2O1", "note": "(stereo unspecified)", "inhibition": "37.4% (active)"}
{"smiles": "CN1CCN(c2ccccc2NC(=O)COc2ccc(C3CCCCC3)cc2)CC1", "inhibition": "12.4%"}
{"smiles": "C/C(=N\\NC(=O)CNc1cccc2ccccc12)c1ccc(Br)s1", "inhibition": "26.1%"}
{"smiles": "O=C(/C=C/c1ccccc1)c1ccccc1O", "inhibition": "56.2% (active)"}
{"smiles": "COc1cccc(C(=O)Nc2cc3c(cc2Br)OCCCO3)c1", "inhibition": "9.95%"}
